Test results taken from PubChem BioAssay (EPA / NIEHS).
Calls of active or inactive are those of the source. The calls were made as follows: active = hit-call score of the fitted dose curve at least 0.9, where 1 is the maximum; inactive = score below 0.9.

target: Transcription factor Sp1 (Homo sapiens) (UniProt P08047); assay: ATG_Sp1_CIS: Attagene CIS-FACTORIAL HepG2 Assay for human Specificity Protein 1 (Sp1) (AID 2282961); conditions: HepG2 Sp1 cis-reporter transcription, actives raise or lower the signal
Summary of the method: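 After transient transfection of HepG2 cells with cis-promoter reporter units and 24 h chemical treatment, reporter transcripts were quantified by RT-PCR and capillary electrophoresis fluorescence. Gain- and loss-of-signal fitted against DMSO.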

Sequence of Transcription factor Sp1 (Homo sapiens) (P08047 whole entry, looked up): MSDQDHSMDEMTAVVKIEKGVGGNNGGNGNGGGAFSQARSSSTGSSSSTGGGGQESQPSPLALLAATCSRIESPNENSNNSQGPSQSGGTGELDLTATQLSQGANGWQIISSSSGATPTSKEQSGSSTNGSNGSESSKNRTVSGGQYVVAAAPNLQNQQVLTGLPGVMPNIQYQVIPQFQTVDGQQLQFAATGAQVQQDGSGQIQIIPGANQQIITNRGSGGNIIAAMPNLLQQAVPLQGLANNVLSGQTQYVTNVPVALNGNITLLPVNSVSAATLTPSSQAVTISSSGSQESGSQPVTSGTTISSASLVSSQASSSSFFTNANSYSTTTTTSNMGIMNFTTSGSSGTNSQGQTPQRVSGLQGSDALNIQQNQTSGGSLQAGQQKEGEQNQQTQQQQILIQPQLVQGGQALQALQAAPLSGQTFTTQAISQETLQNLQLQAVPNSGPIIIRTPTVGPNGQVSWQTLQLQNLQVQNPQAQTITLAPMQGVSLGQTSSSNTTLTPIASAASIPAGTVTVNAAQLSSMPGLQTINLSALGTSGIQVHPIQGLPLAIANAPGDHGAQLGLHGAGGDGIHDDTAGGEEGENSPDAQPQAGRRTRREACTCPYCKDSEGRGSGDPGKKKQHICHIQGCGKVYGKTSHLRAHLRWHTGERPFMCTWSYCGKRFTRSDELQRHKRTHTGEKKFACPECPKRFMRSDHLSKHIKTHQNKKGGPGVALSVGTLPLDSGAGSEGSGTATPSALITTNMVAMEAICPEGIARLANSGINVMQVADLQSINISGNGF

| Compound | outcome | AC50 |
| --- | --- | --- |
| O=C1OC(=O)C(F)(F)C1(F)F | inactive | – |
| CCCCc1ccc2ccccc2c1S(=O)(=O)O | inactive | – |
| Oc1c(Cl)cc(Cl)cc1Sc1cc(Cl)cc(Cl)c1O | inactive | – |
| CCOC(C)=O | inactive | – |
| CCc1cccc(CC)c1N(COC)C(=O)CS(=O)(=O)O | inactive | – |
| N=C(N)c1ccc(OCCCCCOc2ccc(C(=N)N)cc2)cc1 | inactive | – |
| CCCCCCCCCCCCCCCC(=O)OC | inactive | – |
| O=C(O)CN(CCCN(CC(=O)O)CC(=O)O)CC(=O)O | inactive | – |
| CCC1CO1 (stereo unspecified) | inactive | – |
| CC=O | inactive | – |
| Cc1cc(Cc2cc(C)cc(C(C)(C)C)c2O)c(O)c(C(C)(C)C)c1 | – | 93.6 µM (active) |
| O=C(F)C(F)(F)C(F)(F)C(F)(F)C(=O)F | inactive | – |
| CCOC(OCC)C(=O)c1ccccc1 | inactive | – |
| O=C1c2ccc(O)c(O)c2C(=O)c2c(O)ccc(O)c21 | inactive | – |
| CCc1cccc(CC)c1NC(=O)C(=O)O | inactive | – |
| OCC(CO)(CBr)CBr | inactive | – |
| CCOCCOCC | inactive | – |
| OCC(F)(F)C(F)(F)C(F)(F)C(F)(F)C(F)(F)C(F)(F)C(F)(F)C(F)(F)C(F)(F)C(F)(F)C(F)(F)F | inactive | – |
| CCOC(=O)c1nc(C(Cl)(Cl)Cl)n(-c2ccc(Cl)cc2Cl)n1 | – | 54.6 µM (active) |

| Compound | outcome | AC50 |
| --- | --- | --- |
| CC(C)c1c(C(=O)Nc2ccccc2)c(-c2ccccc2)c(-c2ccc(F)cc2)n1CC[C@@H](O)C[C@@H](O)CC(=O)O | inactive | – |
| C[C@]12CC[C@@H]3c4ccc(O)cc4CC[C@H]3[C@@H]1C[C@@H](O)[C@@H]2O | inactive | – |
| FC(OC(F)(F)C(F)(F)C(F)(F)F)C(F)(F)F (stereo unspecified) | inactive | – |
| CCC(=O)O | inactive | – |
| Oc1cccc2c(O)cccc12 | inactive | – |
| CC1=NN(c2ccccc2)C(=O)C1 | inactive | – |
| Nc1ccc(O)c(C(=O)O)c1 | inactive | – |
| O=C(C=C(O)C(F)(F)F)C(F)(F)F | inactive | – |
| CCCCCC(C)OC(=O)COc1ccc(Cl)c2cccnc12 (stereo unspecified) | inactive | – |
| COc1cccc(O)c1 | inactive | – |
| O=C(F)C(F)(F)C(F)(F)C(F)(F)C(F)F | inactive | – |
| O=C(Nc1cccc([N+](=O)[O-])c1)c1cc2ccccc2cc1O | inactive | – |
| O=P(O)(O)CCC(F)(F)C(F)(F)C(F)(F)C(F)(F)C(F)(F)C(F)(F)C(F)(F)C(F)(F)F | inactive | – |
| CCOC=O | inactive | – |
| Oc1ccc(Cc2ccccc2O)cc1 | inactive | – |
| O=CC(F)(F)C(F)(F)C(F)(F)C(F)F | inactive | – |
| CCCCCCCCCCCC[N+](C)(C)CCCCCCCCCCCC | inactive | – |
| CCc1ccccc1O | inactive | – |

system: not listed separately; assay: ATG_SREBP_CIS: Attagene CIS-FACTORIAL HepG2 Assay for human Sterol Regulatory Element Binding (SREBP) (AID 2282962); conditions: HepG2 Attagene cis-factorial SREBP reporter, mRNA; actives raise or lower the signal
Summary of the method: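 Transfected HepG2 (cis-regulated reporter library, endogenous TFs) → compound 24 h → total RNA → oligo(dT) RT → reporter-specific PCR → FAM primer extension, HpaI cut → CE fluorescence. Fit bidirectional vs DMSO.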

| Compound | outcome | AC50 |
| --- | --- | --- |
| O=C1OC(=O)C(F)(F)C1(F)F | inactive | – |
| CCCCc1ccc2ccccc2c1S(=O)(=O)O | inactive | – |
| Oc1c(Cl)cc(Cl)cc1Sc1cc(Cl)cc(Cl)c1O | inactive | – |
| CCOC(C)=O | inactive | – |
| N=C(N)c1ccc(OCCCCCOc2ccc(C(=N)N)cc2)cc1 | inactive | – |
| CCCCCCCCCCCCCCCC(=O)OC | inactive | – |
| O=C(O)CN(CCCN(CC(=O)O)CC(=O)O)CC(=O)O | inactive | – |
| Cc1cc(Cc2cc(C)cc(C(C)(C)C)c2O)c(O)c(C(C)(C)C)c1 | inactive | – |
| O=C(F)C(F)(F)C(F)(F)C(F)(F)C(=O)F | inactive | – |
| CCOC(OCC)C(=O)c1ccccc1 | inactive | – |
| O=C1c2ccc(O)c(O)c2C(=O)c2c(O)ccc(O)c21 | inactive | – |
| CCc1cccc(CC)c1NC(=O)C(=O)O | inactive | – |
| OCC(CO)(CBr)CBr | inactive | – |
| CCOCCOCC | inactive | – |
| OCC(F)(F)C(F)(F)C(F)(F)C(F)(F)C(F)(F)C(F)(F)C(F)(F)C(F)(F)C(F)(F)C(F)(F)C(F)(F)F | inactive | – |
| CCOC(=O)c1nc(C(Cl)(Cl)Cl)n(-c2ccc(Cl)cc2Cl)n1 | – | 27.7 µM (active) |
| FC(OC(F)(F)C(F)(F)C(F)(F)F)C(F)(F)F (stereo unspecified) | inactive | – |
| Oc1cccc2c(O)cccc12 | inactive | – |
| CC1=NN(c2ccccc2)C(=O)C1 | inactive | – |
| Nc1ccc(O)c(C(=O)O)c1 | inactive | – |
| O=C(C=C(O)C(F)(F)F)C(F)(F)F | inactive | – |
| CCCCCC(C)OC(=O)COc1ccc(Cl)c2cccnc12 (stereo unspecified) | inactive | – |
| COc1cccc(O)c1 | inactive | – |
| O=C(F)C(F)(F)C(F)(F)C(F)(F)C(F)F | inactive | – |
| O=C(Nc1cccc([N+](=O)[O-])c1)c1cc2ccccc2cc1O | inactive | – |
| O=P(O)(O)CCC(F)(F)C(F)(F)C(F)(F)C(F)(F)C(F)(F)C(F)(F)C(F)(F)C(F)(F)F | inactive | – |
| Oc1ccc(Cc2ccccc2O)cc1 | inactive | – |
| CCc1ccccc1O | inactive | – |

target: Signal transducer and activator of transcription 3 (Homo sapiens) (UniProt P40763); assay: ATG_STAT3_CIS: Attagene CIS-FACTORIAL HepG2 Assay for human Signal Transducer and Activator of Transcription 3 (STAT3) (AID 2282963); conditions: HepG2, Attagene cis-factorial STAT3 reporter transcription; actives raise or lower the signal
Summary of the method: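 After a 24 h compound incubation, total RNA from MRTU-transfected HepG2 cells was converted to cDNA and reporter sequences PCR-amplified, labelled and profiled by capillary electrophoresis. Gain and loss of signal were referenced to DMSO.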

Sequence of Signal transducer and activator of transcription 3 (Homo sapiens) (P40763 whole entry, looked up): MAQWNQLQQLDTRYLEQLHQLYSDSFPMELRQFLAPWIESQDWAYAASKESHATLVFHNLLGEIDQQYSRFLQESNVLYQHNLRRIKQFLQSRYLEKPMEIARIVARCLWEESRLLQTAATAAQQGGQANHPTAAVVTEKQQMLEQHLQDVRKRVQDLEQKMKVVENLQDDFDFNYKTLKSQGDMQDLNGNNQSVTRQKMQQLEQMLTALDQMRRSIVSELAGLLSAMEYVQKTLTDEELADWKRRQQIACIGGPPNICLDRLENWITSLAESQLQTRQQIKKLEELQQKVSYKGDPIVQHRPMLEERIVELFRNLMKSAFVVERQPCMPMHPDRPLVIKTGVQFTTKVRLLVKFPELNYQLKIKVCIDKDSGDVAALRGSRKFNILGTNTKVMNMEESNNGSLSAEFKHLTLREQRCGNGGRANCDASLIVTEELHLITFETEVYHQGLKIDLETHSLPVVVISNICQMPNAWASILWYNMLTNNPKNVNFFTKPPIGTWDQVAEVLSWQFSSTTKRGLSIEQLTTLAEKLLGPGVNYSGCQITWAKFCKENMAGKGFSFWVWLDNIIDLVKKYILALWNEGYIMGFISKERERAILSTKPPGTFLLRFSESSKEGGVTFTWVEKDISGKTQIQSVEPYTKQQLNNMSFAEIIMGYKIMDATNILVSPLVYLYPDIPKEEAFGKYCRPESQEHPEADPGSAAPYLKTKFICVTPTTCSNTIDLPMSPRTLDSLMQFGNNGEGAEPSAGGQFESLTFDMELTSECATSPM

| Compound | outcome |
| --- | --- |
| CCc1cccc(CC)c1N(COC)C(=O)CS(=O)(=O)O | inactive |
| CCCCCCCCCCCCCCCC(=O)OC | inactive |
| CCC1CO1 (stereo unspecified) | inactive |
| CC=O | inactive |
| CC(C)c1c(C(=O)Nc2ccccc2)c(-c2ccccc2)c(-c2ccc(F)cc2)n1CC[C@@H](O)C[C@@H](O)CC(=O)O | inactive |
| C[C@]12CC[C@@H]3c4ccc(O)cc4CC[C@H]3[C@@H]1C[C@@H](O)[C@@H]2O | inactive |
| CCC(=O)O | inactive |
| COc1cccc(O)c1 | inactive |
| CCOC=O | inactive |
| O=CC(F)(F)C(F)(F)C(F)(F)C(F)F | inactive |
| CCCCCCCCCCCC[N+](C)(C)CCCCCCCCCCCC | inactive |
